In the library only some 2.3% were active in any assay of this set; here they are far more common.
TMEM16A inh: mouse TMEM16A channel inhibition, primary screen | 310,000 compounds, 1.2% hits | Q8BHY3 | AID 588511 | HEK293 TMEM16A/YFP iodide influx fluorescence, ionomycin | normalized B-score (activity score, 25-100; higher = stronger inhibition) at 10 µM;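 active = ratio plate-corrected score three or more library SD toward inhibition, starting fluorescence score within five deviations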;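 note: score derived from kinetic fluorescence span divided by baseline fluorescence per well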
ANO1 activ: activates or potentiates the mouse TMEM16A chloride channel; B-score at 10 µM; AID 623877; HEK293 TMEM16A/YFP-H148Q/I152L, iodide quench fluorescence; hits give low values; Q8BHY3; 340,000 compounds, 0.3% hits;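 active = fluorescence-ratio B-score plate-corrected deviation score at least 3 library SD below zero, with starting fluorescence score within 5 deviations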;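 note: channel opened by trigger with iodide after compound preincubation; score built on the fluorescence ratio of max minus min over baseline; more negative score means more quench and so TMEM16A activation or potentiation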
CHT PAM: allosteric activators of human choline transporter CHT | Q9GZV3 | CHT-expressing cells, membrane potential dye, choline EC20; hits give high values; LV-AA mutant CHT in HEK293 cells | B-score at 10 µM | 310,000 compounds, 0.49% hits | AID 488977;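 active = initial fluorescence not abnormally high and integrated response B-score, plate-corrected, over 3 SD above library mean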
Target sequence (Q9GZV3 whole entry, looked up): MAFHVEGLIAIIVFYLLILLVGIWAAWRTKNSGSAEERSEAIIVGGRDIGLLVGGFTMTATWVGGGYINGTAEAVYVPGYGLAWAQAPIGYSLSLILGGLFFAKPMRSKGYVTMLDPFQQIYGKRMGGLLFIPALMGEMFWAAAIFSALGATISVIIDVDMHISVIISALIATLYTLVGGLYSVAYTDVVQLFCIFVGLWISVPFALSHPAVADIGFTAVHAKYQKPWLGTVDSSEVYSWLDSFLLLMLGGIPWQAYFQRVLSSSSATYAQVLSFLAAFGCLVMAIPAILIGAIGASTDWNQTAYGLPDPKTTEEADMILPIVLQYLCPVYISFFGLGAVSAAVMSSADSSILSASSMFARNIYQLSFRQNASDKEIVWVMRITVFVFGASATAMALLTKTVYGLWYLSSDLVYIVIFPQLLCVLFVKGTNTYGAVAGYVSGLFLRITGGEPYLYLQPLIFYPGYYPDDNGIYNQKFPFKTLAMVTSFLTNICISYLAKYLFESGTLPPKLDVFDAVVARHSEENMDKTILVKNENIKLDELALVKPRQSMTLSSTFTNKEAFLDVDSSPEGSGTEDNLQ
CHT block: inhibitors of human choline transporter CHT; Q9GZV3; CHT-expressing cells, membrane potential dye, choline response; hits give low values; B-score at 10 µM; 310,000 compounds, 0.86% hits; AID 488975;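 active = B-score over 3 SD under the library average, and starting fluorescence ratio not unusually high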;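 note: choline stimulus applied at its EC90 after an EC20 pre-addition; B-score computed on integrated fluorescence ratio after choline addition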
Starred values were filed as active, the others as inactive; i = inactive; . = no result shown.

SMILES	TMEM16A inh	ANO1 activ	CHT PAM	CHT block
O=c1[nH]c(-[n+]2ccc3ccccc3c2)c(/C=N/N=C(\[O-])c2ccccc2)s1	i	-11.5*	i	i
Cc1ccc(S(=O)(=O)NCCS(=O)(=O)N2CCN(c3ccc(F)cc3)CC2)cc1	i	i	i	i
COc1ccc(-n2nc(C(=O)NCC(=O)Nc3cccc(Cl)c3)c3ccccc3c2=O)cc1OC	25*	i	i	i
O=C(O)/C=C/C(=O)Nc1ccc2nccnc2c1	25*	i	i	i
S=c1nc(-c2ccccc2Cl)n(Cc2cccnc2)c2c1CCCC2	i	i	i	i
COc1ccccc1-c1nc(C#N)c(N2CCN(Cc3ccccc3)CC2)o1	i	i	i	i
COC(=O)c1ccc(N(C(=O)c2ccco2)C(C(=O)NC2CCCC2)c2ccco2)cc1 (centres undefined)	i	i	i	i
O=C(NCCCSc1ccccc1)c1cc(Cl)ccc1O	100*	i	i	i
O=c1c(/C=N/OCc2ccc(Cl)cc2Cl)c[nH]n1-c1cccc(Cl)n1	25*	i	i	i
CCN(CC(=O)Nc1ccc(NC(C)=O)cc1)C(=O)c1ccc2c(c1)OCO2	.	i	.	.
CC(C)CNS(=O)(=O)c1ccc(CCC(=O)N2CCN(Cc3ccccc3)CC2)cc1	i	i	i	i
Cc1cc(C)c(O)c(CN(C)Cc2cc(Cl)cc(Cl)c2O)c1	.	i	.	.
O=C(O)c1cc(-c2cccnc2)nc2ccc(Br)cc12	i	i	i	i
O=C(N/N=C/c1nn(-c2ccccc2)cc1-c1ccc(Cl)cc1)c1ccncc1	25*	.	i	i
O=C(NCc1ccccc1)c1ccc(Cl)cc1	i	.	i	i
COc1cccc(CN2CCCC(CNC(=O)c3ccc(F)cc3)C2)c1OC (centres undefined)	i	i	i	i
CCOC(=O)NC1C=CS(=O)(=O)C1 (centres undefined)	i	i	i	i
Cc1cc(C(=O)NC2CCCc3c2cnn3-c2ccc(C(C)(C)C)cc2)nn1C (centres undefined)	25*	i	i	i
O=c1cc(CSc2nnc(-c3cccs3)n2Cc2ccccc2)nc2sc3ccccc3n12	100*	i	i	i
CCOc1ccc(S(=O)(=O)NC(C)(C)C)cc1-c1nc2c(C(C)(C)C)nn(C)c2c(=O)[nH]1	i	-13.8*	i	i
COc1ccc(-c2c[n+]3c(n2-c2ccccc2)SCC3)cc1OC	i	-29.4*	i	i
O=C(NCc1ccncc1)C(=O)NCC1OCCN1S(=O)(=O)c1cc(F)ccc1F (centres undefined)	i	i	i	i
Cc1nnc2n(-c3ccccc3)c(=O)c3c4c(sc3n12)COC(C)(C)C4	i	i	i	i
O=C(CSCc1ccccc1)Nc1ccc(S(=O)(=O)Nc2ncccn2)cc1	i	i	i	i
O=C(c1ccccc1)N1N=C(C(F)(F)F)CC1(O)c1ccccc1 (centres undefined)	i	i	i	i
SMILES	TMEM16A inh	ANO1 activ	CHT PAM	CHT block
CC(=O)Nc1ccc(OCC(O)CN2CCN(S(=O)(=O)c3ccc(NC(C)=O)cc3)CC2)cc1 (centres undefined)	100*	i	i	i
COc1cc2[nH]c(C(=O)N3CCN(c4ccccc4F)CC3)cc2c(OC)c1OC	i	i	i	i
CCOC(=O)Cc1c(C)nc2c(-c3ccc(Cl)cc3)c(C)nn2c1C	i	-4.76*	i	i
CC(=O)Oc1ccc(-c2nc(-c3cccnc3)no2)cc1	i	-14.7*	i	i
O=C(c1cccnc1)N1CCN(Cc2cccc(Br)c2)CC1	i	-5.82*	i	i
C/C=C(\C)C(=O)OC1[C@H](OC(C)=O)C2(CO)C(CC1(C)C)C1=CCC3C4(C)CCC(O[C@@H]5O[C@H](C(=O)O)[C@@H](O[C@@H]6O[C@H](CO)[C@@H](O)[C@H](O)[C@H]6O)[C@H](O)[C@H]5O[C@H]5O[C@H](CO)[C@@H](O)[C@H](O)[C@H]5O)[C@](C)(CO)C4CCC3(C)[C@]1(C)C[C@H]2O (some centres undefined)	.	-16.4*	.	.
Nc1c(C(=O)O)ccc2c1C(=O)c1ccccc1C2=O	i	i	i	i
CCOC(=O)C1(CCOc2ccccc2)CCN(Cc2cccc(OC)c2O)CC1	i	i	i	i
COc1ccc(/C=N/NC(=O)c2ccc3nc[nH]c3c2)cc1	i	i	i	i
Cc1ccc2nc(N(CCCN(C)C)C(=O)c3ccc(S(=O)(=O)N4CCCCCC4)cc3)sc2c1	i	i	i	-5.47*
O=C(CCCc1nc2ccccc2s1)NNC(=O)CCN1CCN(Cc2ccccc2)CC1	i	-22.5*	i	i
Cc1cccc(CCNC(=O)c2cc(S(=O)(=O)N3CCCC3)cn2C)c1	i	i	i	i
CC(C)CCNC(=O)NC(=O)COC(=O)c1cc(S(=O)(=O)N2CCOCC2)ccc1N1CCCCC1	i	-12*	i	i
C/C=C(/C)C(=O)OC1CC(C)(C)C[C@H]2C3=CC[C@@H]4[C@@]5(C)CCC(O[C@@H]6O[C@@H](C(=O)O)[C@@H](O)C(O[C@@H]7OC[C@H](O)[C@@H](O)[C@@H]7O[C@@H]7OC(CO)C(O)[C@@H](O)[C@@H]7O)C6O[C@@H]6OC(CO)C(O)C(O)C6O)[C@@](C)(CO)[C@@H]5CC[C@]4(C)[C@]3(C)CC(O)[C@@]12CO (some centres undefined)	.	-36.9*	.	.
CN(C)S(=O)(=O)c1cccc(NC(=S)Nc2cc(Cl)cc(Cl)c2)c1	100*	i	i	i
N#Cc1ccccc1CSc1ncccc1C(=O)O	i	i	i	i
O=C(Nc1ncc(S(=O)(=O)c2ccc([N+](=O)[O-])cc2)s1)c1cccc2ccccc12	25*	-5.34*	i	i
COC(=O)c1sc(N2C(=O)C(O)=C(C(=O)c3ccc(C)o3)C2c2cccs2)nc1C (centres undefined)	i	i	i	-5.84*
O=C(CCCCCCCCN1C(=O)c2ccccc2C1=O)N1CCOCC1	i	i	i	i
CCCSc1oc(-c2ccco2)nc1S(=O)(=O)c1ccccc1	i	i	i	i
c1ccc(-c2ncc(CSc3nncn3-c3ccccc3)s2)cc1	i	i	i	i
CCC1CCCCN1C(=O)c1cc(COc2ccc3ncccc3c2)on1 (centres undefined)	25*	i	i	i
COc1cc(NC(=O)[C@@H]2CCCN(S(=O)(=O)c3cccc4cccnc34)C2)cc(OC)c1OC	25*	i	i	i
COc1ccc(NC(=O)c2cc(-c3cccnc3)nc3ccc(C)cc23)cc1OC	.	i	.	.
COc1cccc(CNc2ccc(C)c(Cl)c2)c1	i	i	i	i
SMILES	TMEM16A inh	ANO1 activ	CHT PAM	CHT block
CCOC(=O)NNC1CC(=O)N(c2ccc(OC)cc2)C1=O (centres undefined)	100*	i	i	i
COc1cccc(NC(=O)Nc2nnc(CC(=O)NCc3ccccc3)s2)c1	i	-4.89*	i	i
O=C(COc1ccc(-n2ccnc2)cc1)Nc1cccc(Cl)c1	25*	i	i	i
O=C(O)C(Cc1c[nH]c2ccccc12)NS(=O)(=O)c1cccc2nsnc12 (centres undefined)	i	i	i	i
CCc1c(C)sc2nc(C(C)C)nc(SCC(=O)N3CCc4ccccc4C3)c12	100*	.	i	i
COc1cc2ncnc(NCc3cccc(Cl)c3)c2cc1OC	i	i	i	i
COc1ccc(-c2noc(-c3ccccc3-c3ccccc3)n2)cc1	25*	i	i	i
COc1cccc(NC(=O)CSc2nnc(-c3ccco3)c(-c3ccco3)n2)c1	i	i	i	-7.35*

Screens deposited in PubChem BioAssay by Johns Hopkins Ion Channel Center.
